# Results: PubChem BioAssay AID2391 (Southern Research Specialized Biocontainment Screening …, 2010)
# Hit rate of the full screen: of about 310,000 compounds, about 410 (0.13%) were called active. Another 2% or so got no clear call; they are omitted. How the calls were made is not given here. Only a sample is shown. Entries with a potency or affinity are not part of this list.
# Assay: RSV antiviral activity via CPE protection, HEp-2 cells, primary 10 µM value included (AID 2391)
# Conditions: RSV-induced CPE inhibition, at 10 µM, stronger effect = higher value
row,Compound,CPE inhibition
1,Cc1cc(-n2c(C)cc(C(=O)CN3C(=O)NC4(CCCCC4C)C3=O)c2C)no1 (stereo not given),1.72% (inactive)
2,COc1ccc(N2CCN(c3nc4c(c(=O)n(C)c(=O)n4C)n3CCCc3ccccc3)CC2)cc1,-1.29% (inactive)
3,CCOC(=O)C[C@H]1c2ccccc2S(=O)(=O)N1Cc1cc(OC)c(OC)c(OC)c1,1.62% (inactive)
4,Cc1ccccc1NC(=S)NCCc1ccc(S(N)(=O)=O)cc1,1.91% (inactive)
5,Cc1ccc(S(=O)(=O)N2CCCCC2CCNC(=O)C(=O)NC2CC2)cc1 (stereo not given),0.46% (inactive)
6,Cc1ccc(C)c(S(=O)(=O)N2CCCCC2CCNC(=O)C(=O)NC2CC2)c1 (stereo not given),-1.15% (inactive)
7,Cc1ccc(CN(C)C(=O)c2cc(COc3ccc(F)cc3Cl)on2)o1,6.3% (inactive)
8,CSc1ccccc1OCc1cc(C(=O)N(C)Cc2cc(C)[nH]n2)no1,4.8% (inactive)
9,Cc1ccc(S(=O)(=O)NCCC(=O)NCc2ccccn2)cc1,-1.85% (inactive)
10,O=C(O)c1cccc(CN2C(=O)c3ccccc3C2=O)c1,2.88% (inactive)
11,O=[N+]([O-])c1ccccc1S(=O)(=O)Nc1ccc(-c2ccc(N3CCCC3)nn2)cc1,-1.43% (inactive)
12,O=[N+]([O-])c1ccc(S(=O)(=O)Nc2cccc(-c3ccc(N4CCCC4)nn3)c2)cc1,22.4% (inactive)
13,O=[N+]([O-])c1ccccc1S(=O)(=O)Nc1ccc(-c2ccc(N3CCOCC3)nn2)cc1,-1.46% (inactive)
14,O=[N+]([O-])c1ccc(S(=O)(=O)Nc2cccc(-c3ccc(N4CCOCC4)nn3)c2)cc1,38.2% (inactive)
15,COc1ccc([N+](=O)[O-])cc1NC(=O)Cn1ccsc1=N,4.59% (inactive)
16,O=C(Nc1cccc(Cl)c1)c1ccc(NCCCN2CCOCC2)c([N+](=O)[O-])c1,5.44% (inactive)
17,O=C(NCc1cccnc1)Nc1ccc(Br)cc1Cl,1.28% (inactive)
18,COc1ccc(N2CCN(C(=O)CCc3cc(OC)c(OC)c(OC)c3)CC2)cc1,1.91% (inactive)
19,Cc1cc(NCCCO)n2nc(-c3cccs3)cc2n1,9% (inactive)
20,COCCNc1cc(C)nc2cc(-c3ccc(C)cc3)nn12,2.67% (inactive)
21,Cc1cc(NCCCn2ccnc2)n2nc(-c3ccc(F)cc3)cc2n1,-1.16% (inactive)
22,CN(C)CCCNc1cc(-c2ccccc2)nc2cc(-c3cccc(F)c3)nn12,-1.34% (inactive)
23,Cc1nc2cc(NC(=O)N(C)c3ccc4ccccc4c3)ccc2o1,12.7% (inactive)
24,CCOCCCn1c(SCC(=O)Nc2ccc(NC(C)=O)cc2)nc2ccccc2c1=O,0.96% (inactive)

row,Compound,CPE inhibition
1,CC(=O)c1c(C)[nH]c(C(=O)OCC(=O)Nc2cccc(S(=O)(=O)N(C)C)c2)c1C,6.22% (inactive)
2,CCSC1=N/C(=C\c2ccccc2)C(=O)N1c1ccc(OC)cc1,2.7% (inactive)
3,CCN(CC)C1=N/C(=C\c2ccco2)C(=O)N1c1ccccc1,2.62% (inactive)
4,CN(C(=O)CCCN1C(=O)c2ccccc2C1=O)C1CCCCC1,2.46% (inactive)
5,COc1ccc(CNC(=O)Nc2cc(C)ccc2C)cc1,2.36% (inactive)
6,O=C1CCC([N+](=O)[O-])C(c2ccc(Cl)c([N+](=O)[O-])c2)N1 (stereo not given),-2.01% (inactive)
7,O=C1CCSc2ccc(Cl)cc2N1Cc1ccccc1,1.94% (inactive)
8,O=C1CCSc2ccc(Cl)cc2N1Cc1ccc(Cl)cc1,45.3% (inactive)
9,Cc1ccc(S(=O)(=O)CCC(=O)Nc2sccc2C#N)cc1,0.59% (inactive)
10,COC(=O)Cc1ccc(NC(=S)N2CCN(c3ccc(OC)cc3)CC2)cc1,13.6% (inactive)
11,COc1ccc2nc(NC(=O)c3ccccc3C(=O)O)sc2c1,1.92% (inactive)
12,COc1ccc2nc(NC(=O)c3ccccc3F)sc2c1,3.79% (inactive)
13,Cc1ccc(S(=O)(=O)N2[C@@H](c3ccc(F)cc3)C(C(=O)O)=CC[C@H]2c2cccc(Cl)c2)cc1,1.86% (inactive)
14,CCc1cc(S(=O)(=O)N2CCN(C(=O)c3ccco3)CC2)ccc1OC,3.94% (inactive)
15,C=CCN(Cc1nc(-c2cc(OC)ccc2OC)oc1C)C1CCS(=O)(=O)C1 (stereo not given),-0.75% (inactive)
16,CCOc1ccc(C2c3[nH]c4ccccc4c3CCN2Cc2cccn2-c2ncccn2)cc1 (stereo not given),43.1% (inactive)
17,Fc1ccccc1C1c2[nH]c3ccccc3c2CCN1Cc1cccn1-c1ncccn1 (stereo not given),16.6% (inactive)
18,CC(C)(C)c1ccc(-c2nc(C#N)c(NCc3cccnc3)o2)cc1,0.34% (inactive)
19,O=C(NCc1ccccc1)c1ccc[n+]([O-])c1,0.02% (inactive)
20,COc1ccc(C(C)(C)C)cc1NC(=O)c1ccc[n+]([O-])c1,0.85% (inactive)
21,CC(=O)C1=C(O)C(=O)N(c2nccs2)C1c1ccc(F)cc1 (stereo not given),1.72% (inactive)
22,O=c1/c(=C\c2ccc(F)cc2)sc2n1CCCN=2,0.07% (inactive)
23,Cc1cccnc1Nc1nc(-c2ccc(F)cc2)cs1,14.5% (inactive)
24,CCCCN(C)C(=O)c1cc2cc3ccc(OC)cc3nc2o1,12.1% (inactive)

row,Compound,CPE inhibition
1,CCCCN(CC)C(=O)c1cc2cc3ccc(OC)cc3nc2o1,20.6% (inactive)
2,Cc1ccc2cc3cc(C(=O)NC4CCCCC4)oc3nc2c1,4.34% (inactive)
3,Cc1ccc2cc3cc(C(=O)N4CCCCCC4)oc3nc2c1,58.9% (inactive)
4,COc1ccc2cc3cc(C(=O)N4CCCC(C)C4)oc3nc2c1 (stereo not given),-0.12% (inactive)
5,COc1ccc2cc3cc(C(=O)N4CCCCCC4)oc3nc2c1,5.67% (inactive)
6,COc1ccc(/C=N/N=C2/NC(=O)C(CC(=O)O)S2)cc1OCc1ccc(Cl)cc1Cl (stereo not given),1.42% (inactive)
7,CCOc1cc(/C=N/N=C2/NC(=O)C(CC(=O)O)S2)ccc1OCc1ccc(Cl)cc1 (stereo not given),2% (inactive)
8,CC(C)NC(=O)CCNC(=O)c1ccc(F)cc1,0.45% (inactive)
9,CCCCCCC(C)n1[nH]c(=O)c2c(C)cc(C)nc21 (stereo not given),6.56% (inactive)
10,O=C(NC1=NCCS1)c1cc(-c2ccc(F)cc2)nc2ccccc12,8.35% (inactive)
11,COCCCNC(=O)c1cc(-c2cccnc2)nc2ccccc12,1.57% (inactive)
12,COCCNC(=O)COC(=O)c1cc(-c2ccc(OC)cc2)nc2ccccc12,2.44% (inactive)
13,COc1cccc(-c2cc(C(=O)Nc3ccncc3)c3ccccc3n2)c1,18.1% (inactive)
14,O=C(Nc1ncccn1)c1cc(-c2cccc(Br)c2)nc2ccccc12,10.3% (inactive)
15,O=C(NC1=NCCS1)c1cc(-c2cccnc2)nc2ccccc12,3.02% (inactive)
16,Cc1ccc2nc(SCc3cn4cccnc4n3)[nH]c2c1,0.92% (inactive)
17,CC(C(=O)Nc1cccc([N+](=O)[O-])c1)n1nnc2ccccc21 (stereo not given),-0.02% (inactive)
18,CCC1Sc2ccc(S(=O)(=O)CCC(=O)Nc3c(Cl)cc(OC)cc3OC)cc2NC1=O (stereo not given),12.2% (inactive)
19,Cc1ccc(N2CCN(C(=O)NC3CCCCC3)CC2C)cc1 (stereo not given),3.66% (inactive)
20,COc1ccc(NC(=O)NCCCN2CCN(c3ccccc3F)CC2)cc1,-2.01% (inactive)
21,CCOc1ccc(C(=O)CN2C(=O)NC3(CCCCCC3)C2=O)cc1,1.63% (inactive)
22,COc1cc2c(cc1OC)C(C)N(C(=O)c1ccc(Br)o1)CC2 (stereo not given),4.76% (inactive)
23,COc1cc2c(cc1OC)C(C)N(C(=O)/C=C/c1cc(OC)c(OC)c(OC)c1)CC2 (stereo not given),1.08% (inactive)
24,COc1cc2c(cc1OC)C(C)N(C(C)=O)CC2 (stereo not given),-1.08% (inactive)

row,Compound,CPE inhibition
1,COc1cc2c(cc1OC)C(C)N(C(=O)c1ccc(C)o1)CC2 (stereo not given),3.08% (inactive)
2,Cc1ccc(NC(=O)c2c(F)cccc2Cl)cc1S(=O)(=O)N1CCOCC1,2.31% (inactive)
3,CCOc1ccc(NC(=O)CC2C(=O)N(c3ccccc3)C(=O)N2Cc2ccccn2)cc1 (stereo not given),3.73% (inactive)
4,COc1ccc(N2C(=O)C(CC(=O)Nc3ccccc3)N(Cc3ccccn3)C2=S)cc1 (stereo not given),4.08% (inactive)
5,CCOc1ccc(NC(=O)CC2C(=O)N(c3ccc(OC)cc3)C(=S)N2Cc2ccccn2)cc1 (stereo not given),-1.46% (inactive)
6,CCOc1ccc(NC(=O)CC2C(=O)N(c3ccccc3)C(=S)N2Cc2ccccn2)cc1 (stereo not given),7.95% (inactive)
7,CCCCCc1cc(=O)oc2c(C(CCN3CCCCC3)c3ccc(OC)cc3)c(OC)cc(OC)c12 (stereo not given),-3.75% (inactive)
8,C[C@@]12C(=O)N(c3ccc(F)cc3)C(=O)N1[C@@H]1c3ccccc3OC[C@@H]1[C@H]2c1ccccc1,6.7% (inactive)
9,COc1cccc2c1c(NC(=O)Nc1ccc(F)cc1F)nn2C,1.98% (inactive)
10,COc1cccc2c1c(NC(=O)c1cc(C)on1)nn2C,2.09% (inactive)
11,CC(=O)Nc1ccc(NC(=O)C2CCC(N3C(=O)C4C5C=CC(C6CC56)C4C3=O)CC2)cc1 (stereo not given),1.77% (inactive)
12,CC(C(=O)N1CCCC1)N1CCN(S(=O)(=O)c2ccc(C(C)(C)C)cc2)CC1 (stereo not given),0.2% (inactive)
13,Cc1c(NC(=O)CSCc2ccccc2)cccc1C(=O)O,-0.3% (inactive)
14,Cc1ccc(CSCC(=O)Nc2ccccc2F)cc1,0.6% (inactive)
15,O=C(CSc1nc2ccccc2s1)N/N=C/c1ccco1,0.58% (inactive)
16,Cn1cccc1Cc1nnc(SCC(=O)Nc2ccc3c(c2)OCCO3)n1-c1ccc(F)cc1,0.23% (inactive)
17,Cc1ccc(C(=O)N[C@H](C(=O)OCC(=O)Nc2cccc(S(N)(=O)=O)c2)C(C)C)cc1,-0.34% (inactive)
18,O=C(NC1CCCCC1)c1ccc(N2CCCC2=O)cc1,2.08% (inactive)
19,Cn1ncc(Br)c1C(=O)N1CCOCC1,3.84% (inactive)
20,O=C(CNC(=O)c1ccccc1F)NCCOc1ccccc1Cl,0.24% (inactive)
21,COC(=O)c1cc(S(=O)(=O)N2CCC(C)CC2)ccc1F,0.31% (inactive)
22,CC1CCN(C(=O)COc2ccccc2F)CC1,4.04% (inactive)
23,O=C(NCCOc1ccccc1Cl)C(=O)NCCOc1ccccc1Cl,3.63% (inactive)
